Source: PubChem BioAssay
HIV TAR-Tat: TAR RNA-Tat peptide displacers, HIV-1, primary screen, biochemical, FRET, FAM/TAMRA-labeled Tat; HIV-1 TAR RNA, Tat peptide displacement FRET; stronger effect = higher value; z-score (test concentration not listed); 0.6% of 100,000 active; AID 1259389, 2018; active = z-score of 3 or more in at least 2 runs
CDC25B-CDK2 inh: primary biochemical HTRF screen for blockers of M-phase inducer phosphatase 2 binding to CDK2/cyclin A; P30305+P24941; HTRF CDC25B-CDK2/CyclinA binding, anti-His/anti-Flag; stronger effect = higher value; z-score (no concentration beside the values); 0.72% of 94,000 active; AID 1259370, 2018; in the data active = z-score above about 3.2
Active calls of the source: *; · = no result given. Shown are actives, neighbours in structure and some others; about 0.93% of the full set was active somewhere.

SMILES	HIV TAR-Tat	CDC25B-CDK2 inh
O=C1C2C(c3ccccc3)OC3(C(=O)c4ccccc4C3=O)C2C(=O)N1c1ccc(F)c(Cl)c1 (stereo unspecified)	1.4	0.7
CCn1c(=O)/c(=C2\Sc3ccccc3N2C)s/c1=C\c1cccc[n+]1C	1	·
O=C(CN1C(=O)c2ccccc2S1(=O)=O)Nc1ccc(N2CCCC2)cc1	15*	11*
O=c1ccc(-c2ccccc2)nn1Cc1cc(=O)n2ccccc2n1	0.16	-1.6
CCC(=O)N1c2ccccc2NC2=C(C(=O)CC(C)(C)C2)C1c1ccco1 (stereo unspecified)	3.3	·
CCC(C)NC(=O)C1=Cc2cc(Br)ccc2OC1 (stereo unspecified)	1.2	·
COc1ccc(NC(=O)Nc2nnc(COc3ccccc3F)s2)cc1	1.2	4.7*
COc1cc(CNc2ccc3[nH]c(=O)[nH]c3c2)cc(Br)c1OCc1ccc(F)cc1	-2.9	7.2*
CC1SCC(=NOC(=O)c2ccccc2Cl)CS1 (stereo unspecified)	·	13*
C=C(C)CC(NC(C)c1ccccc1)c1ccco1 (stereo unspecified)	-0.33	-0.1
COc1ccc([C@@H]2CC(=O)c3c(O)cc(O)cc3O2)cc1O	2.9	·
COC(=O)c1cc(=O)c(O)c2c(O)c(O)ccc2c1	25*	·
O=C(NCC(c1ccco1)N1CCCCC1)c1cc(=O)c2cc(Cl)ccc2o1 (stereo unspecified)	-0.9	-2
COc1ccc(NC(=O)Nc2nnc(CC(=O)Nc3ccc(C)cc3)s2)cc1	·	5.5*
Cc1nc(C(F)(F)F)ccc1C(=O)Nc1cccnc1N1CCOCC1	·	-2.6
O=C(CC1(O)C(=O)Nc2ccccc21)c1cc2ccccc2o1 (stereo unspecified)	0.09	-1
O=C(CC1=NS(=O)(=O)c2ccccc2N1)Nc1ccc(F)cc1F	0.93	·
Cc1ccc(N(C)S(=O)(=O)c2cc(-c3cc(C)no3)ccc2C)cc1	-0.14	·
CCOc1ccc(C2CC(=O)N3CN(C4CCCC4)CSC3=C2C#N)cc1 (stereo unspecified)	2.3	1.9
COc1cccc(C2CC(=O)N3CN(Cc4ccccc4)CSC3=C2C#N)c1OC (stereo unspecified)	-0.36	5.5*
CCc1ccccc1NC(c1ccccn1)c1ccc2cccnc2c1O (stereo unspecified)	1.1	0.21
O=C(CSc1nccn1Cc1ccco1)Nc1nccs1	0.84	·
O=C(Nc1ccc(Cl)cc1)Oc1ccc(C2SCCS2)cc1	·	8
c1ccc(NC2=Nc3scc[n+]3[B-](c3ccccc3)(c3ccccc3)S2)cc1	·	-1.9
Cc1ccc(-c2cnc(C3CC3)o2)cc1S(=O)(=O)N1CCc2ccccc2C1	0.84	·
SMILES	HIV TAR-Tat	CDC25B-CDK2 inh
Cc1ccc(CNC(=O)c2cc(=O)sc3nc4ccccc4n23)o1	-0.51	·
O=c1c(NCCc2ccc(Cl)cc2)c(-c2ccccc2)c1=O	6*	·
CSc1ccc(CCNC(=O)CSc2ccsc2[N+](=O)[O-])cc1	0.24	-0.52
CCCCN1C(=O)C2(/C(=C(/O)c3ccc(C)c(F)c3)C(=O)C(=O)N2CCCOC)c2ccccc21 (stereo unspecified)	0.71	-0.91
Cc1ccc2c(=O)cc(C(=O)Nc3nnc(CC(C)C)s3)oc2c1	2.1	-1.7
COc1ccc(CNS(=O)(=O)c2cc(-c3noc(C)n3)cs2)cc1	1.7	·
Cc1noc2ncnc(N3CCC(C(=O)N4CCCc5ccccc54)CC3)c12	3.6	·
CCCn1c(NCc2ccco2)nc2ccccc21	1	-0.65
COc1ccc(-c2cc(C(=O)O)c3c(-c4ccc(Cl)cc4)[nH]nc3n2)cc1OC	2.4	·
CC(=O)Oc1ccc(C2Nc3ccc(C(=O)O)cc3C3C=CCC32)c(OC(C)=O)c1 (stereo unspecified)	·	5.1*
CCOc1ccc(S(=O)(=O)n2nnc3ccccc32)cc1	·	-0.5
N/C(=N\OC(=O)c1c(F)cccc1F)c1ccccn1	·	-1.2
O=C(c1ccco1)N(c1cc2sc(=O)oc2c2ccccc12)S(=O)(=O)c1ccccc1	1.2	19*
CCN(CC)C(=O)CSc1nc2nc(C)cc(C)c2c(=O)[nH]1	·	0.19
Cc1ccc(C(=O)c2cnc3cc4c(cc3c2N2CCC(C(N)=O)CC2)OCCO4)cc1C	5.5	-1.6
COc1ccccc1/C=C/c1nc(C#N)c(N2CCNCC2)o1	-0.52	9.6*
Cc1cccc(OCc2cc(=O)n3nc(-c4ccco4)sc3n2)c1C	35*	-0.31
CCOC(=O)N1CCc2c(sc3c2C(=O)NC(c2ccc(O)c(OC)c2)N3)C1 (stereo unspecified)	0.09	2.9
O=C(/C=C/c1cccs1)NC(=S)Nc1ccccc1	·	8.3*
CCN1CCN(CCNC(=O)C2Cc3cc(S(=O)(=O)N4CCOCC4)ccc3N2C(C)=O)CC1 (stereo unspecified)	-0.61	·
CCNc1cc(N2CCN(C(=O)c3ccco3)CC2)c2noc3c2c1C(=O)c1ccccc1-3	2.6	-1.6
Cc1ccc(SCCS(=O)(=O)c2ccc(F)cc2)cc1	·	-0.9
CC1CC(C)CN(C(=O)CCS(=O)(=O)c2ccc3c(c2)n(C)c(=O)c(=O)n3C)C1 (stereo unspecified)	2.6	-2.4
CCOC(=O)c1cc(C#N)c(Sc2ccccn2)nc1C(F)(F)F	·	-1.3
COCC(C)NC(=O)C(=O)Nc1c2c(nn1-c1ccc(Cl)cc1)CSC2 (stereo unspecified)	1.4	·
SMILES	HIV TAR-Tat	CDC25B-CDK2 inh
Cc1c(C(=O)O)sc2ncnc(Nc3ccc(C(C)C)cc3)c12	2.6	·
CCSc1nc2c(c(=O)[nH]1)C(c1cccc(O)c1)CC(=O)N2 (stereo unspecified)	0.62	-1.4
Nc1ccc(O)c(-c2nc3ccc(N)cc3s2)c1	36*	2.3
COc1ccc2nc(Nc3sc4c(c3C(N)=O)CCCC4)sc2c1	-1.3	4.3*
CCC12CN3CC(CC)(CN(C1)C3c1cccc(OC)c1O)C2O (stereo unspecified)	0.4	0.01
Clc1ccc(Cc2nnc3sc(/C=C/c4cccs4)nn23)cc1	1.1	-1.5
O=S1(=O)C[C@H](N2CCN(c3ccccn3)CC2)[C@@H](S(=O)(=O)c2ccccc2)C1	0.36	-2.4
COc1cccc(C2CC(=O)N3CN(c4ccccc4)CSC3=C2C#N)c1 (stereo unspecified)	-1.5	0.82
Cn1c(=O)c(C(=O)O)nc2ccccc21	0.87	-1.8
NC(=O)c1cccc2c1NC(C(=O)O)C1CC=CC21 (stereo unspecified)	27*	0.33
CCOC(=O)C1CCN(c2cc(NCC(=O)O)c3c4c(onc24)-c2ccccc2C3=O)CC1	-5.8	5.9*
CCC(C)C1N=C2c3ccccc3N=C(SC(C)C(=O)Nc3ccc4c(c3)OCCO4)N2C1=O (stereo unspecified)	-0.25	·
N#Cc1c(SCC(=O)NCC2CCCO2)nc2c(c1-c1ccco1)CC/C2=C/c1ccco1 (stereo unspecified)	20*	·
Cc1cccc(CSc2nc3c(c(=O)[nH]2)C(c2ccc(O)c(O)c2)CC(=O)N3)c1 (stereo unspecified)	12*	-0.51
COc1ccc(OC(=O)c2snnc2C)cc1	2.2	-0.45
CCN1CCN(C(=O)c2c(C)oc3ncnc(N4CCCCC4)c23)CC1	-0.83	·
